Screens (PubChem)
Compounds with a hit are over-represented: about 4.6% of the library has one in this group of screens.
D1 antagonist – human D1 dopamine receptor antagonism; activity change, negative = inhibition, % at 10 µM; AID 504652; P21728; 360,000 tested, 3.2% active; HEK293 TREx D1 cells, calcium flux, dopamine EC80; active compounds read low; in the data active means activity change below about -30%
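Tetracycline-induced HEK293 Trex D1 cells, force-coupled to calcium, dye-loaded; compounds added and read 180 s, then EC80 dopamine added and calcium flux tracked kinetically another 180 s.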
D1 ag – human D1 receptor agonism; P21728; HEK293 T-REx D1 cells, calcium flux, agonist mode; activation, % at 2 µM; 360,000 tested, 1% active
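Tetracycline-induced HEK293 TREx D1 cells, force-coupled to calcium signalling, were dye-loaded with a no-wash calcium kit. Compound was pin-added after a 10 s baseline. Fluorescence was read kinetically at 1 cycle/s for 180 s, with calcium rises flagged as agonism.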
TRHR agonist – agonists of human TRH receptor | P34981 | TRHR cells, calcium flux fluo-8, FDSS agonist mode | activation, % at 2 µM | 360,000 tested, 0.18% active | AID 493084
Target sequence (P34981 whole entry, looked up): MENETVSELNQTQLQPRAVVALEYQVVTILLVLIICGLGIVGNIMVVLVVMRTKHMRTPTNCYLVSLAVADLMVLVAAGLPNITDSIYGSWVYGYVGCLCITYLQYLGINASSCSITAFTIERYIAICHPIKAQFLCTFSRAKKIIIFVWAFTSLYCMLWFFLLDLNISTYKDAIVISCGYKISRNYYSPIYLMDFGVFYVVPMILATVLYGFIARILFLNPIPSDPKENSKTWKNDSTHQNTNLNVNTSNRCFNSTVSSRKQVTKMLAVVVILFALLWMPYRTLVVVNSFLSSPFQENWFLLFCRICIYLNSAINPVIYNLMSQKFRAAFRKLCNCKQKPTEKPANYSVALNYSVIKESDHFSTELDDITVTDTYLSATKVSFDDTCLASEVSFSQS
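Agonist-mode FDSS calcium read (Ex 480/Em 530, 1 s cycles) in 1536-well TRHR cells with fluo-8 dye, after 10-cycle baseline and 23 nL compound addition; TRH at EC20 (10 nM final) added afterwards for the enhancer phase.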
TRHR enhancer – allosterically enhances the human TRH receptor. 360,000 tested, 0.66% active. AID 493056. enhancement, % at 2 µM. TRHR cells, fluo-8 calcium fluorescence, EC20 TRH enhancement. P34981; in the data active means enhancement above about 30%
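Enhancer read-out: after compound pinning and an initial kinetic agonist-mode read, an EC20 of TRH (10 nM final) was injected and fluo-8 calcium signal (Ex 480/Em 530) followed at 1 s/cycle for 100 cycles in TRHR-expressing cells.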
D1 PAM – human D1 dopamine receptor positive modulation | HEK293 TREx D1 cells, calcium flux, dopamine EC20 potentiation | potentiation, % at 10 µM | 360,000 tested, 0.036% active | AID 504651; in the data active means potentiation above about 30%
Hits are given with their value; - = inactive; . = no result given; ! = not confirmed by another sample. Unless noted, no stated cut-off is given here; in the data, active means activation above about 30%; inactive means the rest.

SMILES | D1 antagonist | D1 ag | TRHR agonist | TRHR enhancer | D1 PAM
CC(=O)Nc1ccc(Nc2cc(-c3ccccc3)nc3ncnn23)cc1 | - | - | - | 38 | -
Cc1cc(OCC(=O)OCC(=O)N2CCc3ccccc3C2)ccc1Cl | -43 | - | - | - | -
O=c1c(=O)n(-c2ccccc2)ccn1Cc1c(F)cccc1Cl | - | - | - | - | -
O=C(Cc1ccccc1)Nc1cccc([N+](=O)[O-])c1 | - | - | - | - | -
O=C(NNC(=O)c1ccc(NC(=O)c2ccccc2)cc1)c1ccc(F)cc1 | -67 | - | - | - | -
COC(=O)c1c(C)sc(-c2c(-c3ccc(F)cc3)[nH]c3[nH]c(=O)[nH]c(=O)c23)c1O | - | 131 | 56 | - | -
COc1ccc(/C=N/NC(=O)c2cccc(Br)c2)cc1CN1CCOCC1 | - | - | - | - | -
O=C(O)CCc1cc(F)c(S(=O)(=O)N2CCN(S(=O)(=O)c3ccc4c(c3)OCCO4)CC2)cc1F | - | - | - | - | -
O=C(Cc1cc(=O)[nH][nH]1)N/N=C/c1ccccc1Cl | - | - | - | - | -
S=C1NCN(CCc2ccccc2)CN1Cc1ccccc1 | - | 53 | - | - | -
CCOc1ccc(NC(=O)CCc2nc3cccnc3n2-c2ccccc2)cc1 | - | - | - | - | -
CC(OC(=O)C1CCN(c2ccc(C(F)(F)F)cn2)CC1)C(=O)c1ccccc1 (stereo unspecified) | -32 | - | - | - | -
CCCCCN1C(C(=O)c2ccccc2)=C(NC(=O)c2ccc(C)cc2)c2ccccc2S1(=O)=O | - | - | - | - | -
CC(C)NC(=O)/C(C#N)=C\c1ccc(N(C)C)o1 | - | - | - | - | -
COc1ccc2c(c1)CC(C(=O)NCCCN1CCN(c3ccc(F)cc3)CC1)CO2 (stereo unspecified) | - | - | - | - | -
CC(C)[C@H](NC(=O)OCc1ccccc1)C(=O)OCC(=O)N1CCN(c2ccc(F)cc2)CC1 | -65 | - | - | - | -
Cc1ccc(-c2oc3ccccc3c(=O)c2O)cc1 | - | 30 | - | - | -
Nc1c(C(=O)Nc2ccc3c(c2)OCCO3)nnn1Cc1ccccc1Cl | - | - | - | - | -
O=C(NC[C@@H]1CCCO1)c1cccc2c1C(=O)c1ccc(Cl)cc1S2(=O)=O | . | - | - | - | -
Cc1nc(=O)c(-c2ccccc2)c(C)n1CCCCCC(=O)O | - | - | - | - | -
CCOc1ccc(NC(=O)C(C)Sc2nnc3cc(C)c4ccccc4n23)cc1 (stereo unspecified) | - | - | - | - | -
CCC(=O)N1c2ccc(S(=O)(=O)NCc3ccc(F)cc3)cc2CC1C (stereo unspecified) | -33 | - | - | - | -
COc1cccc(CNC(=O)c2ccc(C)c(NC3=NC4CS(=O)(=O)CC4S3)c2)c1 (stereo unspecified) | -32 | - | - | - | -
COc1ccc(NC(=S)Nc2ccc3snnc3c2)cc1 | - | - | - | - | -
O=C(CCC1N=C2c3ccccc3N=C(SCC(=O)Nc3ccccc3F)N2C1=O)NCc1cccs1 (stereo unspecified) | -38 | - | - | - | -
SMILES | D1 antagonist | D1 ag | TRHR agonist | TRHR enhancer | D1 PAM
C=CCSC1=N/C(=C\c2cccnc2)C(=O)N1c1ccc(OC)cc1 | -54 | - | - | - | -
O=c1c2ccccc2sn1-c1cc(S(=O)(=O)N2CCOCC2)ccc1N1CCOCC1 | - | - | - | - | -
COc1ccc2[nH]cc(CCNC(=O)Nc3ccccc3)c2c1 | -34.3! | - | - | - | -
CC(C)CC1(C)NC(=O)N(CC(=O)Nc2cccc(S(=O)(=O)N(C)c3ccccc3)c2)C1=O (stereo unspecified) | -38.7 | - | - | - | -
CC(C)Cc1ccc(S(=O)(=O)N2CCC(c3ccncc3)CC2)cc1 | - | - | - | - | -
CC(=O)Nc1ccc(S(=O)(=O)Nc2cccn(Cc3ccc(C)cc3)c2=O)cc1 | - | - | - | 33 | -
CN1CCC(NC(=O)c2cc(-c3cccc(Br)c3)nc3ccccc23)CC1 | -35 | 38 | - | - | -
Cc1nn2c(=O)cc(COC(=O)c3ccccc3NC(=O)C(C)C)nc2s1 | - | - | - | - | -
CC(C)(C)c1ccccc1OCCCCCNCCO | - | 32.6 | - | - | -
COc1ccc(NC(=O)N2CCc3c(sc4c3CCCC4)C2c2ccc(F)cc2)cc1 (stereo unspecified) | - | - | - | - | -
O=C(Cc1ccc(NC(=O)N2CCCCc3ccccc32)cc1)Nc1ccccc1Br | - | - | - | - | -
CCOc1ccc(-c2cn3nc(CC(C)C)sc3n2)cc1 | - | - | - | - | -
COc1cccc2c1C(=O)c1c(O)c3c(c(O)c1C2=O)C[C@@](O)(C(C)=O)C[C@@H]3O[C@H]1C[C@H](N)[C@H](O)[C@H](C)O1 | - | 44 | - | - | -
